Test results: PubChem BioAssay (NCI)
This is part of a sample that, as a whole, favours compounds with a hit. Of some 83,000 tested, about 20% had one in any assay.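 Single-dose data. Exposure time 48 hours. Values below 10 considered active.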 The source made the active and inactive calls.

Each molecule was assayed on UO-31 renal (assay: NCI-60 one-dose screen, 48 h (100 = growth as untreated, 0 = no growth, -100 = all killed)). Conditions: 10 µM unless noted.
Description: Growth inhibition of the UO-31 human tumor cell line is measured as a screen for anti-cancer activity. Cells are grown in 96 well plates and exposed to the test compound for 48 hours. Compounds are tested at a single concentration, which is 10^-5 M for most compounds. The reported endpoint is percent growth (GI% or GIPRCNT), where numbers from 0 - 100% represent growth inhibition, and numbers from -100% - 0 represent cell death. For example, a value of 40 represents 60% growth inhibition. A value of 0 means no net growth occurred over the course of the experiment. A value of -40 indicates 40% of cells at the beginning of the experiment died by the end of the experiment. A value of -100 means all cells are dead at the end of the experiment.
NCI-60 Human Tumor Cell Lines Screen was performed using the standard one-dose NCI protocol, which is described in more detail at https://dtp.cancer.gov/discovery_development/nci-60/default.htm.
Compounds with GIPRCNT values below 10 were considered active. Activity score was based on GIPRCNT using the following formula: […]
Score is 0 for GIPRCNT values of 100 or above, 50 for GIPRCNT values of 0, and 100 for GIPRCNT values of -100.

Question: How did the growth turn out when COc1cc2c(cc1OCCCN1CCN(CCCOc3cc4c(cc3OC)C(=O)N3CC(F)(F)C[C@H]3C=N4)CC1)N=C[C@@H]1CC(F)(F)CN1C2=O was run?
Answer: The growth was 82.4% (inactive).

Question: How did the growth turn out when CC(O)(c1ccccc1)C(c1ccccc1)C1CCCCN1 (stereo not given) was run?
Answer: The growth was 93.5% (inactive).

Question: Which growth does the source give for C#CCOc1cccc(Nc2ncnc3ccc(NC(=O)C=C)cc23)c1 here?
Answer: The growth was 9.91% (active).

Question: With CC1CCN(S(=O)(=O)c2ccc(S(=O)(=O)N3CCCC(c4nc5c(nnn5Cc5cccc(Cl)c5)c(=O)[nH]4)C3)cc2)CC1 (stereo not given) as the molecule, how does the growth read?
Answer: Its growth is 43.1% (inactive).

Question: For O=C(Nc1nc2cc(C(=O)N3CCN(C(c4ccccc4)c4ccccc4)CC3)ccc2o1)c1ccc(NC2CCCCC2)c([N+](=O)[O-])c1, which growth is on record?
Answer: Its growth is 66.5% (inactive).

Question: How did the growth turn out when C#CCNC(=O)[C@H](CC)[C@H]1CC[C@H](C)[C@H]([C@@H](C)[C@H](O)[C@H](C)C(=O)[C@H](CC)C2O[C@]3(C=CC(=O)[C@]4(CC[C@@](C)([C@H]5CC[C@](O)(CC)[C@H](C)O5)O4)O3)[C@H](C)C[C@@H]2C)O1 (stereo not given in full) was run?
Answer: The growth was 47.9% (inactive).

Question: How did the growth turn out when CC1=C2[C@@H](CC1)[C@]1(C)O[C@@](C(C)C)(C[C@H]1OC(=O)[C@H](C)O)[C@H]2OC(=O)/C=C/c1ccccc1 was run?
Answer: Its growth is 0.932% (active).

Question: O=S(=O)(Nc1ccc(Cl)c(C(F)(F)F)c1)c1ccc(-c2cnc(C3CC3)o2)cc1 was tested. Which growth did it give?
Answer: Its growth is 35.5% (inactive).

Question: With N#Cc1nc(-c2ccc(F)cc2)oc1S(=O)(=O)N1CCOCC1 as the molecule, how does the growth read?
Answer: The growth was 82% (inactive).

Question: CCn1c(SCC(=O)N/N=C(\C)c2ccc(Cl)cc2)nc2c1c(=O)n(C)c(=O)n2C was tested. Which growth did it give?
Answer: The growth was 80.8% (inactive).

Question: How did the growth turn out when CSc1oc(C)nc1[P+](c1ccccc1)(c1ccccc1)c1ccccc1 was run?
Answer: The growth was 102% (inactive).

Question: CC(C)c1ccc(C(=O)Nc2sc3c(c2C(N)=O)CCC(=O)C3)cc1 was tested. Which growth did it give?
Answer: The growth was -97.1% (active).

Question: c1ccc(-c2oc(-c3ccccc3)c(CN3CCCCC3)c2CN2CCCCC2)cc1 was tested. Which growth did it give?
Answer: The growth was 18.5% (inactive).

Question: CN(C)CC(C)(C)C(=O)/C=C/c1ccccc1 was tested. Which growth did it give?
Answer: The growth was -90.3% [25 µM] (active).

Question: CCCOC(=O)Nc1nc2ccc(SCC(C)C)cc2s1 was tested. Which growth did it give?
Answer: Its growth is 44.8% (inactive).

Question: For COC(=O)/C=C1/SC(=Nc2ccc(C(F)(F)F)cc2)N(CCc2c[nH]c3ccc(O)cc23)C1=O, which growth is on record?
Answer: The growth was -18.5% (active).

Question: How did the growth turn out when COC(=O)[C@]12CCC(C)(C)C[C@H]1[C@H]1/C(=N/OCCc3nn[nH]n3)C[C@@H]3[C@@]4(C)CC[C@H](OC(C)=O)C(C)(C)[C@@H]4CC[C@@]3(C)[C@]1(C)CC2 was run?
Answer: The growth was 15.5% (inactive).

Question: With CCOC(=O)C(=O)C(C(=O)OCC)c1ccccc1 (stereo not given) as the molecule, how does the growth read?
Answer: Its growth is 87.7% (inactive).

Question: Which growth does the source give for COc1ccc(CNc2c3ccccc3nc3ccccc23)cc1 here?
Answer: Its growth is 22.1% (inactive).

Question: CC(=O)N1N=C(c2ccc(Nc3nc(Nc4ccccc4)nc(Nc4ccccc4)n3)cc2)CC1c1ccccc1 (stereo not given) was tested. Which growth did it give?
Answer: Its growth is 73.5% (inactive).

Question: With CCN1C(=S)N(c2ccccc2)C2NC(=S)N(/N=C/C=C/c3ccccc3OC)C21 (stereo not given) as the molecule, how does the growth read?
Answer: Its growth is 44% (inactive).

Question: With C=C(C)[C@@H]1CC[C@]2(CO)CC[C@]3(C)[C@H](CC[C@@H]4[C@@]5(C)CC[C@H](NCO)C(C)(C)[C@@H]5CC[C@]43C)[C@@H]12 as the molecule, how does the growth read?
Answer: Its growth is -99.2% (active).

Question: How did the growth turn out when COc1ccc(C(C)=O)cc1S(=O)(=O)Nc1c(N)nc(SC)[nH]c1=O was run?
Answer: The growth was 94.5% (inactive).

Question: For CC/C(=C(/c1ccc(Cl)cc1)c1ccc(OCCN(C)C)cc1)c1ccc(Cl)cc1, which growth is on record?
Answer: Its growth is 64.3% (inactive).

Question: With N#CC(C#N)N=Nc1ccc(Br)cc1 as the molecule, how does the growth read?
Answer: Its growth is 2.16% (active).

Question: N#Cc1nc(-c2ccccc2)oc1S(=O)(=O)N1CCN(c2ccccc2)CC1 was tested. Which growth did it give?
Answer: The growth was 84.5% (inactive).

Question: O=C(Nc1cccc(-c2ccc(N3CCOCC3)nn2)c1)Nc1cccc(C(F)(F)F)c1 was tested. Which growth did it give?
Answer: Its growth is 74.9% (inactive).

Question: CCN(CC)S(=O)(=O)c1ccc(S(=O)(=O)N2CCC[C@@H](C(=O)N3CCN(c4nc(C(C)C)no4)CC3)C2)cc1 was tested. Which growth did it give?
Answer: The growth was 58.6% (inactive).

Question: Cn1cc(-c2csc(-c3c[nH]c4ccc(Br)cc34)n2)c2ccnc(Cl)c21 was tested. Which growth did it give?
Answer: The growth was 48.8% (inactive).

Question: Which growth does the source give for N#CC1=C(c2ccccc2)Nc2c(c(-c3ccc(Cl)cc3)nn2-c2ccccc2)C12C(=O)Nc1ccc(Cl)cc12 (stereo not given) here?
Answer: The growth was 47.8% (inactive).

Question: For Cc1ccc(-c2nc([P+](c3ccccc3)(c3ccccc3)c3ccccc3)c(S(=O)(=O)c3ccc(C)cc3)o2)cc1, which growth is on record?
Answer: Its growth is 14.9% (inactive).

Question: For C=CCc1c(O)c(C(=O)/C=C/c2ccccc2)c(OC)c2ccoc12, which growth is on record?
Answer: Its growth is 50.9% (inactive).

Question: For C#Cc1c2c(c(OC)c3c1OCO3)[C@H]([C@H]1OC(=O)c3c1ccc(OC)c3OC)N(C)CC2, which growth is on record?
Answer: The growth was 87.2% (inactive).

Question: Which growth does the source give for C=C1C(=O)O[C@H]2[C@H]1CC/C(COC(=O)/C=C\C(=O)NCc1ccc(Cn3c(=O)sn(CCI)c3=O)cc1)=C\CC[C@@]1(C)O[C@@H]21 here?
Answer: The growth was 55.1% (inactive).

Question: Which growth does the source give for Cc1ccc(/C=C2\COc3ccc(O)cc3C2=O)cc1 here?
Answer: Its growth is 58.9% (inactive).

Question: How did the growth turn out when CCCCCCCC[C@@H]1N[C@@H](C(=O)OC)Cc2c1[nH]c1ccccc21 was run?
Answer: Its growth is 73.9% (inactive).

Question: With Cn1c(=O)c2nc(/C=C/c3ccccc3)c(=O)[nH]c2n(C)c1=S as the molecule, how does the growth read?
Answer: The growth was 86.9% (inactive).

Question: CCSc1oc(-c2ccccc2)nc1[P+](c1ccccc1)(c1ccccc1)c1ccccc1 was tested. Which growth did it give?
Answer: The growth was -31.3% (active).

Question: Which growth does the source give for CCOC(=O)c1ccc2c(c1)nc(-c1ccccc1)n2C1CCCCC1 here?
Answer: The growth was 84% (inactive).

Question: Which growth does the source give for Cc1cc(S(=O)(=O)/N=C(\N)n2nc(C)c(C)c2C)c(SCc2ccccc2)cc1Cl here?
Answer: The growth was 23.8% (inactive).
